# Compound activity: PubChem BioAssay, National Center for Advancing Translational Sciences (NCATS)
# Sampled rows, rich in hits. Any-hit rate of the full collection: about 17%.
# HepG2 viability: HepG2 cytotoxicity, counter-screen for TGF-b inhibitors; HepG2 CAGA-GFP viability, ATP luminescence, 18 h; Potency, µM (top dose mostly 46.1 µM), for the others: at the top dose activity change, negative = cytotoxicity, actives largely listed as cytotoxic; 410,000 compounds, 0.76% hits
#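 HepG2 CAGA-GFP cells (1000/well, DMEM with 1% FBS) received compound, then TGF-beta at 500 pg/mL final, and were incubated 18 hours at 37 degrees C. Viability was read by CellTiter-Glo luminescence. Media-only wells were set as complete cell-killing and DMSO as no toxicity.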
# DT40 TDP1 no CPT: qHTS for Inhibitors of human tyrosyl-DNA phosphodiesterase 1 (TDP1): qHTS in cells in absence of CPT; DT40 Tdp1-/- hTDP1 cells, no CPT, ATP luminescence, 48 h; Potency, µM (highest dose often 46.2 µM), for inactives: at the highest dose activity change, negative = growth inhibition, actives largely listed as inhibitors; 420,000 compounds, 15% hits; AID 686978, 2013; also: % is scaled to controls: 0 for no effect and ±100 for the full control effect; nearly all actives have a fitted effect of over 55% in size
#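 Camptothecin absent (DMSO only). Human TDP1-complemented DT40 knockout cells, 400 cells/well, 37 °C for minimum 48 hr; ATP measured via CellTiter-Glo, 30 min dark incubation, luminescence.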
# TGFb SMAD3 inh: inhibitors of TGF-b signaling | HepG2 CAGA-GFP TGF-b/SMAD3 reporter, GFP fluorescence, 18 h; TGF-beta stimulated, 500 pg/mL final | Potency, µM (highest dose often 46.1 µM), inactives show at the highest dose activity, negative = inhibition, most hits filed as inhibitors | 410,000 compounds, 1.2% hits; also: % is scaled to controls: 0 for no effect and ±100 for the full control effect; nearly all actives have a fitted effect of over 65% in size
#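 HEPG2 CAGA-GFP cells (1000/well, DMEM with 1% FBS) were pre-incubated 2 h at 37 degrees C, given compound by pin tool, then stimulated with TGF-beta at 500 pg/mL final for 18 h before per-cell GFP fluorescence imaging.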
# ATXN viability: cell viability loss in ATXN counter-screen. S2 cells (HEK-293 line with an ATXN2-luciferase reporter) viability, CellTiter-Fluor protease fluorescence, 24 h. Potency, µM (top dose mostly 56.7 µM), usual class: cytotoxic. 400,000 compounds, 0.49% hits. AID 651635; also: nearly all actives have a fitted effect of over 40% in size
# ATXN2 expr inh: inhibitors of ATXN2 expression; 360,000 compounds, 0.72% hits; HEK-293 ATXN2-luciferase reporter, luminescence, 24 h; AID 1745845; Potency, µM (titrated, usually from 57 µM), inactives show at the top dose activity change, negative = inhibition, usual class: inhibitors; also: % is scaled to controls: 0 for no effect and ±100 for the full control effect; nearly all actives have a fitted effect of over 55% in size
#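 ATXN2-luciferase reporter cells (luciferase flanked by upstream and downstream ATXN2 gene portions) were treated 24 h at 37 °C with compounds at up to 57 uM. SteadyGlo luminescence gave expression; GF-AFC fluorescence gave viability.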
# TDP1 cell CPT: DT40-hTDP1 cell growth loss with CPT. chicken DT40 Tdp1-/-;hTDP1 cells + 20 nM CPT, ATP luminescence, 48 h. Potency, µM (top dose mostly 46.2 µM), for the others: at the top dose activity change, negative = growth inhibition, most hits filed as inhibitors. 420,000 compounds, 12% hits. AID 686979; also: % is scaled to controls: 0 for no effect and ±100 for the full control effect; nearly all actives have a fitted effect of over 55% in size
#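 Cell growth measured by CellTiter-Glo luminescence after a minimum 48 h, 37 C compound exposure with 20 nM CPT in Tdp1-knockout DT40 cells stably expressing hTDP1, seeded 400/well; qHTS titration format.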
# * marks the source's active call; other numbers are inactive results; i = inactive; ? = inconclusive; nt = no result shown. Calls follow the shape of the dose curve; as a rule, active = well fitted curve in the direction sought with a large enough effect; inconclusive = small, poorly fitted or top-dose-only effect, or another doubt; inactive = no such curve, though single readings can be large; an effect the other way counts as inactive or inconclusive. Potency is read from the fitted curve at half-maximal effect.
SMILES,HepG2 viability,DT40 TDP1 no CPT,TGFb SMAD3 inh,ATXN viability,ATXN2 expr inh,TDP1 cell CPT
O=C(c1cccn2c(=O)c3cc(Cl)ccc3nc12)N1CCN(c2ccccc2F)CC1,-22%,?,-14%,i,-5%,?
N#Cc1c(-c2ccccc2)cc(-c2ccccc2)nc1SCC(O)CS(=O)(=O)Cc1ccc(Cl)cc1 (stereo not given),1%,3.3µM*,-7%,i,-1%,8.2µM*
O=C(Nc1cccc(C(=O)N2CCN(c3ccccc3)CC2)c1)c1ccco1,-16%,-24%,1%,i,-3%,-23%
COC(=O)c1c(NC2=NS(=O)(=O)c3ccccc32)sc2c1CCC(C(C)(C)C)C2 (stereo not given),-11%,15µM*,-25%,i,2%,18µM*
Cc1nc(SCC(=O)Nc2ccc3[nH]c(=O)[nH]c3c2)nc(C)c1C,-36%,-10%,-8%,i,3%,-17%
C/C(=N\NC(=O)c1cc(O)ccc1O)c1cccc(NC(=O)c2cccc(Cl)c2)c1,0%,-13%,-5%,i,5%,-18%
CC(C)(C)OC(=O)C[C@H]1C/C=C\C[C@H](CC(=O)N(CCO)Cc2ccccc2)C(=O)N[C@H](C(C)(C)C)COC1=O,-23%,21µM*,-6%,i,-21%,29µM*
COC(=O)[C@]12CCCCC=C1N(Cc1cccc3ccccc13)C(=O)[C@H](CC(=O)NCCC(C)C)C2,nt,15µM*,nt,?,-7%,18µM*
CCOc1ccc2oc(=O)cc(CN3CCN(C(=O)c4ccco4)CC3)c2c1,-18%,0%,3%,i,-21%,-2%
COc1cccc(CNC(=O)CCNS(=O)(=O)c2ccc(C)cc2)c1,6%,-23%,-1%,i,9%,-17%
CC(=O)Nc1cccc(OCCCNS(=O)(=O)c2ccc(F)cc2)c1,-16%,?,-15%,i,nt,?
CC(NCc1ccc([N+](=O)[O-])cc1)C1COc2ccccc2O1 (stereo not given),-27%,21µM*,-21%,i,?,-1%
CCOC(=O)c1c(C)oc2c1cc(O)c1ccccc12,-6%,-17%,-2%,i,81%,-18%
Nn1c(SCC(=O)NC2CCS(=O)(=O)C2)nc2scc(-c3ccccc3)c2c1=O (stereo not given),-9%,-3%,-7%,i,-18%,-8%
Cc1nnsc1Sc1ccccc1C(=O)O,0%,-21%,3%,i,-12%,7%
CCOC(=O)c1cnc2c(C)cc(C)cc2c1NCCCN1CCOCC1,-16%,?,-8%,?,nt,?
O=C(COC(=O)CCc1ccccc1)Nc1ccccc1OC(F)F,9%,-12%,-20%,i,5%,-6%
CCCCC(=O)N1CCc2cc(OC)c(OC)cc2C1COc1ccc(C(=O)OCC)cc1 (stereo not given),-31%,18µM*,-22%,i,?,?
Cc1cccc(C)c1N1CCN(C(=O)N2CCCCC2)CC1,-4%,4%,3%,i,-8%,-1%
O=C1[C@H](Cc2ccccc2)NCCCC[C@@H](c2ccc(Cl)cc2)N1Cc1ccc(Cl)cc1,-88%,?,?,?,?,?
NC(=O)NC(Cc1ccccc1)C(=O)NCC1(N2CCCCC2)CCCCC1 (stereo not given),3.5µM*,-37%,-3%,i,2%,-15%
COc1ccc(CCCc2nnc(SCC(=O)Nc3ccc(F)cc3)o2)cc1C,-18%,-17%,-8%,?,-25%,-13%
CCOc1ccc(CCN2C(=O)C(=O)N([C@@H](CC(C)C)CN3CCC[C@@H]3CN3C(=O)C(=O)NC[C@@H]3Cc3ccccc3)C[C@@H]2Cc2ccc(O)cc2)cc1,-15%,?,?,?,-12%,?
CCOc1cccc(-c2c(C(=O)N/N=C(\C)c3ccncc3)nnn2-c2nonc2N)c1,-1%,7%,-14%,i,-10%,0%
O=C(c1ccc(COc2ccccc2Br)o1)N1N=C(C(F)F)CC1(O)C(F)F (stereo not given),-88%,26µM*,?,i,-39%,18µM*
SMILES,HepG2 viability,DT40 TDP1 no CPT,TGFb SMAD3 inh,ATXN viability,ATXN2 expr inh,TDP1 cell CPT
COc1cc2c(c(OC)c1OC)-c1ccc(SC)c(=O)cc1C(NC(=O)c1ccccc1)CC2 (stereo not given),1%,0.016µM*,?,?,12%,0.015µM*
CC(C)(CO)[C@@H](O)C(=O)NCCCO,nt,5%,nt,i,12%,-17%
Fc1ccc(/C=C2\CCCC3=C2Nc2ncnn2C3c2ccc(F)cc2)cc1 (stereo not given),-98%,18µM*,?,18µM*,25µM*,15µM*
COc1cccc(/C=N/Nc2nc(Nc3ccccc3)nc(-n3nc(C)cc3C)n2)c1O,-43%,0.58µM*,1.6µM*,?,?,0.82µM*
CCN(C(=S)NC(=O)c1ccccc1Br)C1CCCCC1,-8%,?,-22%,?,-1%,16µM*
Cc1nc2c(Cl)cccc2c2c1CC(CBr)O2 (stereo not given),9%,?,-2%,i,2%,15µM*
COc1cc(/C=N/Nc2ccc(S(N)(=O)=O)cc2[N+](=O)[O-])cc(OC)c1O,5%,-23%,1%,i,nt,-20%
Cc1ccccc1NC(=O)Cc1nc(-c2c[nH]c(C(=O)N3CCCC3)c2)cs1,-14%,?,?,i,?,18µM*
CCCCCCCCC(=O)N1C(C)CCC1C (stereo not given),4%,?,1%,i,nt,?
O=C(NC1=NCCS1)c1cc(-c2cccs2)nc2ccccc12,-19%,-29%,-9%,i,-16%,-5%
O=C(CC12CC3CC(CC(Br)(C3)C1)C2)Nc1cccc(S(=O)(=O)NC2=NCCC2)c1,-3%,-1%,-1%,i,-4%,-6%
O=c1cc(-c2ccccc2)[nH]n1-c1ccc([N+](=O)[O-])cc1,-72%,?,?,nt,?,18µM*
COc1ccccc1-c1cc(C(F)(F)F)nc(S(=O)(=O)CCCC(=O)Nc2cc(C)on2)n1,-35%,1µM*,-6%,nt,?,0.92µM*
Cc1ccc(Sc2cnn(-c3ccccc3)c(=O)c2Cl)cc1,0%,29µM*,?,i,-5%,?
CCCNC(=O)C1CC(c2ccc(C(F)(F)F)cc2)=NO1 (stereo not given),3%,12µM*,-2%,i,6%,12µM*
Cc1ccsc1C(=O)N1CC(=O)Nc2ccccc21,-31%,23µM*,1%,i,-16%,?
